aSyn rescue = qHTS of alpha-syn Inhibitors | Yeast expressing alpha-synuclein, growth rescue, BacTiter-Glo, 24 h | Potency, µM (series often up to 46.1 µM), actives largely listed as activators | hit rate 0.14% among 370,000 | AID 652106, 2013; also: nearly all actives have a fitted effect of over 65% in size
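Rescue of yeast growth: cells expressing toxic alpha-synuclein, induced in galactose at OD600 0.02, incubated with compound 24 h at 30 C. ATP luminescence quantified growth; inhibitors of toxicity appear as activators.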
TDP-43 yeast inh = qHTS of TDP-43 Inhibitors; TDP-43 expressing yeast growth rescue, BacTiter-Glo, 24 h; Potency, µM (doses to about 46.1 µM), hits mostly activators; hit rate 1.8% among 410,000; also: nearly all actives have a fitted effect of over 50% in size
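Luminescence from BacTiter-Glo reports growth of TDP-43-expressing yeast after 24 hr at 30 deg C with compound. Cells were raffinose-pregrown to mid-log, then seeded in galactose medium at OD600=0.02.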
Abeta rescue = qHTS for compounds that reverse cellular toxicity of Amyloid beta (A-beta) peptide in yeast: Primary Screen. Potency, µM (titrated, usually from 46.1 µM), usual class: activators. yeast expressing A-beta42, growth rescue, OD600, 48 h; response scale: 0% DMSO, 100% iron-clioquinol control. hit rate 0.063% among 410,000; also: nearly all actives have a fitted effect of over 55% in size
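Yeast A-beta toxicity model in growth medium with pinned compounds, 48 h at 30 C; growth read as absorbance at 600 nm. Normalized to FeCl3/clioquinol equimolar mix (positive) and DMSO (negative).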
FUS yeast rescue = qHTS for Suppressors of FUS Proteinopathy: Primary screen using FUS-linked yeast assay | S. cerevisiae FUS-expressing, growth rescue, OD600, 24 h | AID 1347120, 2019 | Potency, µM (top dose mostly 76.6 µM), most hits filed as activators | hit rate 0.24% among 390,000; also: nearly all actives have a fitted effect of over 55% in size
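Quantitative HTS measuring growth restoration of FUS-toxic yeast. Galactose-induced cells (OD 0.005) were exposed 24hr at 30C to compounds at several concentrations, then absorbance at 600 nm was recorded.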
Numbers stand for hits; n = inactive; u = inconclusive; x = no result given; ! = not confirmed by another sample; [ ] = dose if it differs, or a comment. Shown are actives, neighbours in structure and some others; about 2.1% of the full set was active somewhere. Calls follow the shape of the dose curve; as a rule, active = well fitted curve in the direction sought with a large enough effect; inconclusive = small, poorly fitted or top-dose-only effect, or another doubt; inactive = no such curve, though single readings can be large; an effect the other way counts as inactive or inconclusive.

SMILES	aSyn rescue	TDP-43 yeast inh	Abeta rescue	FUS yeast rescue
CCOC(=O)c1c(C)nc2c(c1-c1cc(OC)ccc1OC)C(=O)c1ccccc1-2	x	n	n	n
CCC(C)c1ccc(NC(=S)NCCn2cc(Br)cn2)cc1 (stereo not given)	n	n[0.397 µM]	10µM	n
O=C(CC1C(=O)OCCN1Cc1ccccc1)Nc1ccc(F)cc1 (stereo not given)	x	13µM	n	n
C#CCSc1nc2ccccc2c(=O)n1CC=C	n	x	x	x
Cc1cc(C)c(S(=O)(=O)N2CCN(C(=O)c3ccc4c(c3)OCO4)CC2)c(C)c1	n	15.8µM	n	n
CCN(CC)C(=O)c1ccc2c(c1)N(Cc1c(F)cccc1Cl)C(=O)c1ccccc1S2	x	22µM	n	u
O=C1CN(CCN2CC(=O)NC(=O)C2)CC(=O)N1	n	x	x	x
COc1ccccc1N1CCN(C(=O)CCSCc2ccccc2F)CC1	n	20µM!	n	n
O=c1c(Cl)c(Cl)cnn1Cc1ccc(F)cc1	n	20µM	n	n
Cc1nn(CC(=O)Nc2cccc(C(F)(F)F)c2)c(=O)c2cccn12	6.3µM	n	n	n
O=C(NCCc1ccccc1F)c1ccc2c(c1)ncn2C1CCCCC1	x	x	x	n
CC1CCN(C(c2ccc(N(C)C)cc2)c2nnnn2Cc2ccc(F)cc2)CC1 (stereo not given)	n	n	n	n
CCSc1nn(CC(=O)Nc2cccc(CC)c2)c(N)c1S(=O)(=O)c1ccccc1	x	n	n	n
COC(=O)c1sccc1NC(=O)Nc1ccc(C)c(C)c1	n	12.6µM	n	n
Cc1nn2c(-c3ccco3)nnc2c2ccccc12	x	8.9µM	n	n
Cc1ccc(C(=O)OC(C)C(=O)Nc2ccc(Cl)cn2)s1 (stereo not given)	n	14.1µM	n	n
Cc1cc(C)cc(Cn2c(C)c(C(=O)N(C)Cc3ccc(F)cc3)sc2=O)c1	n	31.6µM	n	n
COc1ccccc1CC(=O)Nc1ccc2nc(Nc3cccc(C(F)(F)F)c3)cc(C)c2c1	x	13µM	n	u
COc1ccccc1NC1=C(Cl)C(=O)N(c2ccccc2)C1=O	n	6.31µM	n	x
CC(C)(C)OC(=O)NCc1ccccc1/C=C/S(=O)(=O)NCCc1ccccc1	x	x	x	n
COc1ccc(/C=C2\CC3(OC(=O)c4ccc(F)cc4)CCCN2C3)cc1 (stereo not given)	x	x	x	n
Cc1cnc2c(C)ccc(C)c2c1/C=C/c1ccc(N(C)C)cc1	n	x	x	x
Cc1ccc2onc(CC(=O)N3CCN(c4ccc(F)cc4)CC3)c2c1	x	13µM	n	n
CCn1c(SCC(=O)NCc2ccco2)nnc1-c1ccc(N(C)C)cc1	n	x	x	x
C(=C\c1ccnc2ccccc12)/c1ccccc1	n	x	x	x
SMILES	aSyn rescue	TDP-43 yeast inh	Abeta rescue	FUS yeast rescue
CCn1c(SCc2c(F)cccc2F)nc2sc3c(c2c1=O)CCCC3	x	x	x	n
O=Cc1ccc(OC(=O)/C=C/c2ccccc2)cc1	n	18µM	n	n
Cc1cccc(N2CCN(C(=O)CCNS(=O)(=O)c3ccc4c(c3)CCN4C(=O)C3CC3)CC2)c1C	n	n	n	28µM
COc1ccc(C#Cc2ccc3c(=O)c4ccccc4n(C)c3c2)cc1	n	u	n	n
O=C(NCCc1nc2ccccc2n1CCCOc1ccc2ccccc2c1)C1CCCCC1	n	x	x	x
COc1cccc(/C=C/c2ccnc3ccccc23)c1OC	n	x	x	x
O=C(CCO)c1ccc(O)cc1	n	n	n	n
O=C(NCCO)[C@H](Cc1ccccc1)NC1(C(=O)NCCc2c[nH]c3ccccc23)CCCCC1	x	x	x	n
CCOC(=O)CN1C(=O)S/C(=C/c2ccc(C)o2)C1=O	n	13µM	n	n
Cc1ccc(CN2CCCCC(NC(=O)c3ccccc3)C2=O)cc1 (stereo not given)	x	x	x	n
O=C(Nc1cc(Cl)ccc1-n1cncn1)c1ccc([N+](=O)[O-])o1	n	14µM	n	n
Cc1c(C(=O)NCc2ccc(F)cc2)sc2nc(-c3ccccc3)cn12	x	n	n	n
Cn1c(COc2ccc(Cl)cc2)nnc1SCc1ncc(-c2ccccc2)o1	u	22.4µM	n	u
Oc1ccc(Br)cc1-c1cc(-c2ccccc2)n[nH]1	n	n	u	n
CCn1ncc(Br)c1C(=O)Nc1ccccc1C(=O)OC	n	14.1µM	n	n
O=C(c1ccccc1)N1CC[C@H]2[C@H](CCCN2Cc2cc(F)cc(F)c2)C1	x	x	x	n
CC(C)CN1C(=O)C[C@@]2(C(=O)N(C)c3ccc(NS(=O)(=O)c4ccc(F)cc4)cc32)C1c1ccccc1 (stereo not given in full)	x	x	x	n
O=C(N/N=C/c1cc([N+](=O)[O-])cc(Br)c1O)C12CC3CCC(CC(C3)C1)C2	n	4.47µM	n	n
COc1cc2c(NC3CCN(C)CC3)nc(N3CCCN(C)CC3)nc2cc1OCC1CCCCN1 (stereo not given)	n	x	x	x
CC(C)Cc1ccc(-c2cc(=O)[nH][nH]2)cc1	n	20µM	n	n
O=C(COCc1cc(-c2cccs2)on1)Nc1cc(Cl)ccc1O	x	n	n	n
CCOC(=O)/C(C#N)=C1/SC(C)C(=O)N1c1ccc(Br)cc1 (stereo not given)	n	n	n	22µM
COc1ccccc1C/C(N)=N/OC(=O)c1cccs1	n	u	n	n
C[C@H]([C@@H](N)C(=O)N[C@@H](C(=O)O)[C@@H]1O[C@H](n2ccc(=O)[nH]c2=O)[C@@H](O)[C@H]1O)[C@@H](O)c1ccc(O)cn1	n	4.47µM	u	n
COc1ccc2ccccc2c1C=NNC(=O)c1cc(-c2ccc(C)cc2)n[nH]1	x	x	x	n
SMILES	aSyn rescue	TDP-43 yeast inh	Abeta rescue	FUS yeast rescue
COc1ccccc1CNC(=O)CC1N=C2c3ccccc3N=C(SCC(=O)Nc3ccc(F)cc3)N2C1=O (stereo not given)	x	n	n	u
CC(=O)Oc1ccccc1-c1nc(/C=C/c2ccccc2)no1	n	18µM	n	n
Cc1ccc(Nc2ccc(C(=O)O)cc2[N+](=O)[O-])cc1	n	2.8µM	n	n
O=C(CSc1ccnc(=O)[nH]1)NCc1ccc(F)cc1	x	3.16µM	n	n
Cn1c(NCC(O)c2ccccc2)nc2c1c(=O)n(Cc1ccc(Cl)cc1)c(=O)n2C (stereo not given)	n	n	n	n
COc1ccc(C)cc1NC(=O)C1CC1c1ccccc1 (stereo not given)	n	16µM	n	n
N#Cc1ccc(Cn2c(-c3ccc(F)cc3)noc2=O)cc1	n	x	n	n
Cc1ccc(CNC(=O)C(C)n2c(=O)cc(-c3ccccc3)c3c(C)nn(C)c32)cc1 (stereo not given)	x	22µM	n	n
O=C(CSc1nncc2ccccc12)N1CCOCC1	n	n	n	n
COc1ccc(-n2ncc3c(NCC(C)C)ncnc32)cc1	n	11.2µM	n	n
OC[C@@H]1CCC[C@@H](n2cnc3c(=S)nc[nH]c32)O1	n	x	x	x

Source: PubChem BioAssay (National Center for Advancing Translational Sciences (NCATS))
